From the supplement of paper PMC6411743
± gives the standard deviation of the averaged measurements. Of roughly 6,200 targets only a part is listed; those with the largest changes were picked by preference.

Compound: Nc1ncnc2c1ncn2[C@@H]1O[C@H](COP(=O)(O)OP(=O)(O)NP(=O)(O)O)[C@@H](O)[C@H]1O [adenylyl imidodiphosphate]
Test: NP40-soluble protein abundance relative to vehicle (solubility fold change) (ratio); higher = more soluble protein in presence of AMP-PNP
Method in brief: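 Jurkat crude lysate prepared with a Dounce homogeniser was treated at eight concentrations spanning 0.1 to 10 mM, 10 min at room temperature then 3 min at 37 °C. Solubilisation with 0.8% NP40 and benzonase and ultracentrifugation preceded TMT labelling of the supernatant for LC-MS/MS. Fold change against the detergent-processed vehicle was determined per replicate from vsn-normalised intensities, across three independent experiments.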

Chain of UniProt P38935 (P38935 whole entry): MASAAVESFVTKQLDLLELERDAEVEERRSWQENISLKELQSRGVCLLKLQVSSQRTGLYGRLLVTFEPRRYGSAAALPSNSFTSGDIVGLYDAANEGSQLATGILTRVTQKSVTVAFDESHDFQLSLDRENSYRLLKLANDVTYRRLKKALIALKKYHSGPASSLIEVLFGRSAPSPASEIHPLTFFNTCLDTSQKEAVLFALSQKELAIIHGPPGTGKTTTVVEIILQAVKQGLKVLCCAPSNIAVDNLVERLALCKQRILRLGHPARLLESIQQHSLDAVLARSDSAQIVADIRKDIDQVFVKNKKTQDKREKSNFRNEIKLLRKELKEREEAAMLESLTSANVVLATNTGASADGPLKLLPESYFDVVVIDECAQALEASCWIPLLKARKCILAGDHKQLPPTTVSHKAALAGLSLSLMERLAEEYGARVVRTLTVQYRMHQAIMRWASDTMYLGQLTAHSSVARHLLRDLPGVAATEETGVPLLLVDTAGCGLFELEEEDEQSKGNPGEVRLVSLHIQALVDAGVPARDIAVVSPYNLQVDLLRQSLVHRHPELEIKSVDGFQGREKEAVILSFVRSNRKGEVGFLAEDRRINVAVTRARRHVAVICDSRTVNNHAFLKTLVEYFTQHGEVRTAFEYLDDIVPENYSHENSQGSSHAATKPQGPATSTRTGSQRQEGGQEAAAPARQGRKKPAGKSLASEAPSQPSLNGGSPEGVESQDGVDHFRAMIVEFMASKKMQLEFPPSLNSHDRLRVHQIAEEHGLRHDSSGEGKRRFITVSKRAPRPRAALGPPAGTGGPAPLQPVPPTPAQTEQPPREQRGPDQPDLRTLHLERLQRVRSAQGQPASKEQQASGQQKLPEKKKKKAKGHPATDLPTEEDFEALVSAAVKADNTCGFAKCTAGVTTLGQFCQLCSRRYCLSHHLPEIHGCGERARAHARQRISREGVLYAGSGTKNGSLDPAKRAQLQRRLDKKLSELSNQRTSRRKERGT
Chain of UniProt P49005 (P49005 whole entry, one chain of several): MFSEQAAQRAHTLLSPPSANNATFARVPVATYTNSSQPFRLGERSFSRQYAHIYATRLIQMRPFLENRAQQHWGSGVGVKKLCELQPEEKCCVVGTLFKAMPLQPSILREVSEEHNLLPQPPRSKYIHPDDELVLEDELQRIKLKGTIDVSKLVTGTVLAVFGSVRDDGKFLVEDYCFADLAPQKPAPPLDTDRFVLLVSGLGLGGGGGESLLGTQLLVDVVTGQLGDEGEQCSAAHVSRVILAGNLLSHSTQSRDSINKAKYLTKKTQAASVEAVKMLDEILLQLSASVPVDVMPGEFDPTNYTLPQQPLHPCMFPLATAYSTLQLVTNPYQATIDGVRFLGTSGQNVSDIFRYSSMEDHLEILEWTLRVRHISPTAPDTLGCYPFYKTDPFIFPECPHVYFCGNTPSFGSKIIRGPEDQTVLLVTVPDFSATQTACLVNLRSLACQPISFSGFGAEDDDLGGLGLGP
Chain of UniProt O75694 (O75694 whole entry): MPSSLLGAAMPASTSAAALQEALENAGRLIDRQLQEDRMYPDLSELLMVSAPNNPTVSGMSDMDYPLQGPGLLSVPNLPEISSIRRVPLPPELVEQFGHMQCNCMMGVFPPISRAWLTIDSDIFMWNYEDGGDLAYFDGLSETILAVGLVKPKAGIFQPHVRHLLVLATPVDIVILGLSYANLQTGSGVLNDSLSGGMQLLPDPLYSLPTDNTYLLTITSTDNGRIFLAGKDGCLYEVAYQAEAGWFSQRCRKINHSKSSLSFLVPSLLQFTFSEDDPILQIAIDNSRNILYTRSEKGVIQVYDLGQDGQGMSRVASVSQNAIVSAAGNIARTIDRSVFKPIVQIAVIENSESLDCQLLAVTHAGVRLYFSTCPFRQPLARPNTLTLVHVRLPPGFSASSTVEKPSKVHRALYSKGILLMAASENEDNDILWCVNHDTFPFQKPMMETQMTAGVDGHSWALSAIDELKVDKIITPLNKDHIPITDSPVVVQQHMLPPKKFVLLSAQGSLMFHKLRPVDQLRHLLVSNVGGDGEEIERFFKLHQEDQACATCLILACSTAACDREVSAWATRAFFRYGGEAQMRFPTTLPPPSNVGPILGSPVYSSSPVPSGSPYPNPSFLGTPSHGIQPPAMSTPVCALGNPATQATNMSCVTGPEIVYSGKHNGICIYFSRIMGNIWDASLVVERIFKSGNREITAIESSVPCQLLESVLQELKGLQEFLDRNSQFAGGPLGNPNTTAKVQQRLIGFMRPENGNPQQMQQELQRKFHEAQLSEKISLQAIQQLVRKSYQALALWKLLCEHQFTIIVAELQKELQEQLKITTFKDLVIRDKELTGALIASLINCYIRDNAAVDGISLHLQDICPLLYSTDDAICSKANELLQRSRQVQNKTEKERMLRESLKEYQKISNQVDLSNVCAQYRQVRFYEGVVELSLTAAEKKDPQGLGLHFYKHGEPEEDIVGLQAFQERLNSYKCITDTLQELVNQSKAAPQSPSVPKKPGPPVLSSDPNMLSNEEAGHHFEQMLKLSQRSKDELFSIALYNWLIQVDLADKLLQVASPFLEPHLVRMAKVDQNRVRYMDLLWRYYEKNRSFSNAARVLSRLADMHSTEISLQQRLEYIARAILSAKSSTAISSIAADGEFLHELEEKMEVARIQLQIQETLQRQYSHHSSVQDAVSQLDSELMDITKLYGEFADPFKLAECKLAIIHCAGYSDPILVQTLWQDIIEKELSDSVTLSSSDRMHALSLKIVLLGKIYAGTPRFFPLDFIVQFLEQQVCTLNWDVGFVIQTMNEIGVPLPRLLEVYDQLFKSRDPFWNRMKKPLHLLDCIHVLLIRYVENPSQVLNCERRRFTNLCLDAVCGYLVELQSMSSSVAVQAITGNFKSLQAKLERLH
Chain of UniProt Q12872 (Q12872 whole entry): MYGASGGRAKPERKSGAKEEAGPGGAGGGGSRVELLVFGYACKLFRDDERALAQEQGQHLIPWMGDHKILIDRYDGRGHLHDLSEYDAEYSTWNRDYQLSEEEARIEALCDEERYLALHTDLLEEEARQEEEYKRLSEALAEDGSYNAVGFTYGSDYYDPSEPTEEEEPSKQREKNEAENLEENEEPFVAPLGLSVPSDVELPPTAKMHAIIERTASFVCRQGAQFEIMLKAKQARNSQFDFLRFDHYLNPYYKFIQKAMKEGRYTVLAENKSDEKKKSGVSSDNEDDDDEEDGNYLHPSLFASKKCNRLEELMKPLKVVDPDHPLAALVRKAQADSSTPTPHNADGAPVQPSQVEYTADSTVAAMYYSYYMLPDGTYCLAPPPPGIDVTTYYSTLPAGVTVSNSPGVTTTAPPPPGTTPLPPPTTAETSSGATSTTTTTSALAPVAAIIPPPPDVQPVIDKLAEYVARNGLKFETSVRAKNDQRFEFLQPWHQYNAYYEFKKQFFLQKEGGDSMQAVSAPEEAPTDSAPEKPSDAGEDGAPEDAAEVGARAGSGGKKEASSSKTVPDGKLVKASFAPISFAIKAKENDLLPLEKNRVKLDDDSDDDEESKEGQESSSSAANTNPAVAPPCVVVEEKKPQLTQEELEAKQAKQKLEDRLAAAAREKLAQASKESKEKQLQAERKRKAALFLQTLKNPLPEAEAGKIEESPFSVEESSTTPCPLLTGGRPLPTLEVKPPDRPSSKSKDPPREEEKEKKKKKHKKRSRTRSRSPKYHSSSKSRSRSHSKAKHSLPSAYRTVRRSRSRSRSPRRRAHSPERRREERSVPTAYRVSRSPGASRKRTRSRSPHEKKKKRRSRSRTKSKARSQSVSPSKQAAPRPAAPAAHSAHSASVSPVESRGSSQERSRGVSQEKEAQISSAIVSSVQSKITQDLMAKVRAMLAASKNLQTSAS
Chain of UniProt P10412 (P10412 whole entry): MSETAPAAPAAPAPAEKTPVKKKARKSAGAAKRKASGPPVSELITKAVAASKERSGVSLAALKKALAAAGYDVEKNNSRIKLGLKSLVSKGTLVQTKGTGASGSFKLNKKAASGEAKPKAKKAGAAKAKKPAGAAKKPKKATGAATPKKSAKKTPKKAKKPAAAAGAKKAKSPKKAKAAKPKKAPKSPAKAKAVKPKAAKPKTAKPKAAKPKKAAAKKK
Chain of UniProt P05114 (P05114 whole entry): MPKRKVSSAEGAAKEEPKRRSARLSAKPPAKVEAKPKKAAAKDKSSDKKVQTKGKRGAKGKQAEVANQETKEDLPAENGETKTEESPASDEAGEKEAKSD
Chain of UniProt P07108 (P07108 whole entry): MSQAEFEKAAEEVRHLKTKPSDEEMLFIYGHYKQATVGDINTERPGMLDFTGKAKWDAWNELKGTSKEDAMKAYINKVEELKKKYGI
Chain of UniProt O75616 (O75616 whole entry): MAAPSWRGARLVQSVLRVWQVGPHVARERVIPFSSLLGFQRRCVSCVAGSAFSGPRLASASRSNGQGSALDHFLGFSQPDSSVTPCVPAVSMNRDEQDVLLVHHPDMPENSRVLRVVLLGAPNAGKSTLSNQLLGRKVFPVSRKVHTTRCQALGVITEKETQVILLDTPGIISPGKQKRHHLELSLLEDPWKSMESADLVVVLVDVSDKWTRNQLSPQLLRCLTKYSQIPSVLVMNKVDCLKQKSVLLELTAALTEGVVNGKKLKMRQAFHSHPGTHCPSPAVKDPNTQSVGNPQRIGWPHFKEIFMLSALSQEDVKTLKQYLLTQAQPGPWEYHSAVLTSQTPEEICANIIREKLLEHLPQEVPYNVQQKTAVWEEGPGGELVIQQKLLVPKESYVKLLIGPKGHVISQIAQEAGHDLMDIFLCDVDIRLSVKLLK
Chain of UniProt O75436 (O75436 whole entry): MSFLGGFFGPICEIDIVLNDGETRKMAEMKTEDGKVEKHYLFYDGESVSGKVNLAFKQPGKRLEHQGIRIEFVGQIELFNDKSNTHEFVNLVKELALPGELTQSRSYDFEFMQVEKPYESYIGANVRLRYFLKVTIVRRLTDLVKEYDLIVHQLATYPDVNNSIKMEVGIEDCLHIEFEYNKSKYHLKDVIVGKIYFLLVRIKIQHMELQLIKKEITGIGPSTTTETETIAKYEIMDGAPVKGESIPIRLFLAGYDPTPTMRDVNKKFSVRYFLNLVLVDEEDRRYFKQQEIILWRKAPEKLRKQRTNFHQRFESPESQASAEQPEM

Target	NP40-soluble protein abundance (concentration: 1mM)	NP40-soluble protein abundance (concentration: 2mM)	NP40-soluble protein abundance (concentration: 4mM)	NP40-soluble protein abundance (concentration: 6mM)	NP40-soluble protein abundance (concentration: 8mM)	NP40-soluble protein abundance (concentration: 10mM)
UniProt P55060|P55060-3	1 ± 0.012	1.02 ± 0.11	0.987 ± 0.032	1.01 ± 0.04	0.985 ± 0.027	1.02 ± 0.04
UniProt P09651-2|P09651	1.04 ± 0.11	1.09 ± 0.075	1.09 ± 0.11	1.14 ± 0.15	1.18 ± 0.15	1.25 ± 0.18
ERAL1 (UniProt O75616)	0.7647 ± 0.0038	0.6675 ± 0.0031	0.716 ± 0.036	0.681 ± 0.011	0.674 ± 0.062	0.636 ± 0.04
SSRP1 (UniProt Q08945)	1.05 ± 0.053	1.07 ± 0.03	1.13 ± 0.045	1.35 ± 0.055	1.47 ± 0.058	1.73 ± 0.1
SURF6 (UniProt O75683)	1.05 ± 0.056	1.12 ± 0.092	1.1 ± 0.057	1.17 ± 0.095	1.14 ± 0.12	1.22 ± 0.088
UniProt P23771|P23771-2	0.959 ± 0.029	0.99 ± 0.043	0.9254 ± 0.0013	0.895 ± 0.0095	0.908 ± 0.012	0.908 ± 0.022
CAPZA2 (UniProt P47755)	1.01 ± 0.013	0.966 ± 0.02	0.9851 ± 0.0046	0.9821 ± 0.0042	1.004 ± 0.0091	0.986 ± 0.017
PAK1 (UniProt Q13153)	0.989 ± 0.035	1.05 ± 0.046	0.989 ± 0.036	0.981 ± 0.013	0.926 ± 0.032	0.975 ± 0.041
UniProt O75822|O75822-2	0.876 ± 0.042	0.941 ± 0.07	0.858 ± 0.031	0.949 ± 0.026	0.957 ± 0.029	0.99 ± 0.015
HIST1H1B (UniProt P16401)	1.052 ± 0.0074	1.18 ± 0.18	1.15 ± 0.11	1.27 ± 0.22	1.32 ± 0.21	1.59 ± 0.19
UniProt P25398	0.934 ± 0.016	0.955 ± 0.044	0.869 ± 0.053	0.872 ± 0.033	0.81 ± 0.054	0.847 ± 0.049
UniProt P53384|P53384-2	0.979 ± 0.025	0.969 ± 0.057	1 ± 0.031	0.982 ± 0.022	0.97 ± 0.014	0.96 ± 0.063
UniProt Q12974|Q12974-4	1.04 ± 0.032	1.022 ± 0.0039	0.956 ± 0.027	0.996 ± 0.025	1.02 ± 0.029	0.988 ± 0.02
RFX1 (UniProt P22670)	1.04 ± 0.016	1.03 ± 0.015	1.03 ± 0.03	1 ± 0.033	1.01 ± 0.025	0.995 ± 0.02
UniProt P52948|P52948-2|P52948-5|P52948-6	1.07 ± 0.047	1.1 ± 0.015	1.13 ± 0.018	1.22 ± 0.056	1.28 ± 0.02	1.417 ± 0.011
FXR2 (UniProt P51116)	1.07 ± 0.022	1.1 ± 0.023	1.2 ± 0.025	1.24 ± 0.076	1.33 ± 0.051	1.39 ± 0.12
UniProt P38159|P38159-2	1.12 ± 0.09	1.34 ± 0.094	1.34 ± 0.037	1.53 ± 0.16	1.58 ± 0.19	1.82 ± 0.16
UniProt P49588|P49588-2	1.01 ± 0.013	0.976 ± 0.05	0.967 ± 0.041	0.979 ± 0.013	0.954 ± 0.03	0.952 ± 0.05
UniProt O94763	1.05 ± 0.048	1.13 ± 0.06	1.05 ± 0.05	1.02 ± 0.1	0.962 ± 0.063	1.02 ± 0.059
TBL3 (UniProt Q12788)	1.07 ± 0.02	1.15 ± 0.05	1.21 ± 0.023	1.35 ± 0.027	1.46 ± 0.024	1.53 ± 0.075

Target	NP40-soluble protein abundance (concentration: 1mM)	NP40-soluble protein abundance (concentration: 2mM)	NP40-soluble protein abundance (concentration: 4mM)	NP40-soluble protein abundance (concentration: 6mM)	NP40-soluble protein abundance (concentration: 8mM)	NP40-soluble protein abundance (concentration: 10mM)
PSMB4 (UniProt P28070)	0.931 ± 0.043	0.905 ± 0.048	0.918 ± 0.096	0.971 ± 0.046	0.968 ± 0.071	1 ± 0.13
UniProt P49005|F8W8R3	0.977 ± 0.021	0.947 ± 0.059	0.973 ± 0.027	0.929 ± 0.011	0.9339 ± 0.0057	0.925 ± 0.037
POLR1A (UniProt O95602)	1 ± 0.017	1 ± 0.086	1.07 ± 0.1	1.08 ± 0.12	1.07 ± 0.14	1.11 ± 0.14
IGFBP2 (UniProt P18065)	1.03 ± 0.034	1.03 ± 0.058	1.01 ± 0.067	0.966 ± 0.0077	0.991 ± 0.021	0.957 ± 0.014
WDHD1 (UniProt O75717)	1.01 ± 0.021	0.996 ± 0.012	0.99 ± 0.015	0.963 ± 0.036	0.953 ± 0.016	0.937 ± 0.014
UniProt Q13163|Q13163-2|Q13163-3|Q13163-4	0.968 ± 0.026	1.01 ± 0.041	1.02 ± 0.057	0.958 ± 0.049	0.933 ± 0.019	0.941 ± 0.022
GTF2F2 (UniProt P13984)	1 ± 0.011	1.06 ± 0.023	1.04 ± 0.019	1.07 ± 0.018	1.07 ± 0.015	1.103 ± 0.0083
LDHB (UniProt P07195)	1.01 ± 0.019	0.92 ± 0.025	0.947 ± 0.02	0.973 ± 0.036	0.969 ± 0.024	0.943 ± 0.013
UniProt Q02078-2|Q02078-4|Q02078-6|Q02078-5	1.0199 ± 0.0007	1.03 ± 0.017	1.023 ± 0.0072	0.98 ± 0.014	0.9784 ± 0.0097	0.98 ± 0.053
HMGN1 (UniProt P05114)	1.23 ± 0.1	1.36 ± 0.18	1.28 ± 0.074	1.57 ± 0.15	1.54 ± 0.16	1.89 ± 0.36
UniProt P63279	0.993 ± 0.076	1.01 ± 0.076	1.01 ± 0.1	1.04 ± 0.12	1.12 ± 0.07	1.07 ± 0.066
DBI (UniProt P07108)	1.04 ± 0.064	1.06 ± 0.055	0.987 ± 0.015	0.96 ± 0.041	0.928 ± 0.025	0.997 ± 0.1
NUDT2 (UniProt P50583)	0.9311 ± 0.0079	0.909 ± 0.027	1.56 ± 0.26	1.22 ± 0.17	1.49 ± 0.23	1.14 ± 0.14
PSMD2 (UniProt Q13200)	0.891 ± 0.014	0.849 ± 0.068	0.854 ± 0.074	0.858 ± 0.087	0.851 ± 0.086	0.816 ± 0.12
UniProt P52824|H0YA20	0.978 ± 0.0098	0.979 ± 0.023	0.955 ± 0.028	0.99 ± 0.025	0.96 ± 0.039	0.986 ± 0.03
UniProt P17812	0.932 ± 0.03	0.873 ± 0.06	0.91 ± 0.033	0.96 ± 0.077	0.97 ± 0.04	0.924 ± 0.044
UQCRB (UniProt P14927)	0.9813 ± 0.003	1.07 ± 0.082	0.954 ± 0.025	0.969 ± 0.018	0.935 ± 0.0015	0.933 ± 0.023
UniProt P61289|P61289-2	0.983 ± 0.064	0.955 ± 0.12	0.808 ± 0.23	0.886 ± 0.17	0.999 ± 0.037	0.968 ± 0.1
CSTF1 (UniProt Q05048)	0.9781 ± 0.0088	0.931 ± 0.075	1 ± 0.015	1 ± 0.015	1.069 ± 0.0036	1.02 ± 0.046
AKT2 (UniProt P31751)	0.974 ± 0.025	0.95 ± 0.043	0.969 ± 0.034	0.947 ± 0.031	0.969 ± 0.017	0.96 ± 0.044

Target	NP40-soluble protein abundance (concentration: 1mM)	NP40-soluble protein abundance (concentration: 2mM)	NP40-soluble protein abundance (concentration: 4mM)	NP40-soluble protein abundance (concentration: 6mM)	NP40-soluble protein abundance (concentration: 8mM)	NP40-soluble protein abundance (concentration: 10mM)
HIST1H1E (UniProt P10412)	1.04 ± 0.06	1.15 ± 0.09	1.12 ± 0.05	1.25 ± 0.15	1.24 ± 0.23	1.56 ± 0.14
UniProt O95786|O95786-2	0.996 ± 0.051	0.944 ± 0.035	0.978 ± 0.022	0.942 ± 0.017	0.967 ± 0.021	0.933 ± 0.029
UniProt P48047	0.907 ± 0.042	0.912 ± 0.041	0.896 ± 0.051	0.96 ± 0.087	0.974 ± 0.045	0.938 ± 0.1
UniProt P36402-5	0.952 ± 0.025	0.984 ± 0.03	0.924 ± 0.046	0.876 ± 0.025	0.8484 ± 0.0036	0.837 ± 0.015
UniProt Q05519|Q05519-2	1.12 ± 0.031	1.18 ± 0.11	1.21 ± 0.088	1.26 ± 0.049	1.34 ± 0.16	1.51 ± 0.2
LCP2 (UniProt Q13094)	1.02 ± 0.027	1.05 ± 0.053	0.992 ± 0.034	0.98 ± 0.0097	0.955 ± 0.042	0.947 ± 0.061
UniProt O75367|O75367-2|O75367-3	1.01 ± 0.066	1 ± 0.055	1.05 ± 0.075	1.15 ± 0.034	1.26 ± 0.092	1.44 ± 0.049
NUP155 (UniProt O75694)	0.983 ± 0.046	0.919 ± 0.062	1 ± 0.025	0.98 ± 0.039	1.01 ± 0.035	1 ± 0.023
UniProt Q01082|Q01082-3	1.05 ± 0.028	1.08 ± 0.035	1.05 ± 0.019	1.08 ± 0.06	1.05 ± 0.032	1.09 ± 0.056
UniProt P62857	0.941 ± 0.041	0.993 ± 0.078	0.919 ± 0.069	0.837 ± 0.071	0.74 ± 0.057	0.847 ± 0.092
THOP1 (UniProt P52888)	0.938 ± 0.036	0.884 ± 0.095	0.924 ± 0.021	0.944 ± 0.034	0.942 ± 0.041	0.921 ± 0.028
MPP1 (UniProt Q00013)	1.01 ± 0.015	0.964 ± 0.035	1.01 ± 0.028	0.978 ± 0.028	1.01 ± 0.048	0.986 ± 0.034
IGHMBP2 (UniProt P38935)	1.17 ± 0.014	1.16 ± 0.05	1.22 ± 0.083	1.26 ± 0.086	1.33 ± 0.06	1.42 ± 0.12
ECHS1 (UniProt P30084)	0.9976 ± 0.0068	0.9885 ± 0.006	0.955 ± 0.029	0.994 ± 0.02	0.963 ± 0.017	0.961 ± 0.015
ITGA2 (UniProt P17301)	0.9944 ± 0.0014	1.02 ± 0.084	0.988 ± 0.024	1.019 ± 0.0071	1.01 ± 0.025	1.04 ± 0.011
HMGN2 (UniProt P05204)	1.06 ± 0.04	1.15 ± 0.12	1.09 ± 0.05	1.25 ± 0.081	1.16 ± 0.21	1.54 ± 0.28
UniProt P62701	0.95 ± 0.063	0.87 ± 0.091	0.879 ± 0.11	0.873 ± 0.065	0.821 ± 0.071	0.851 ± 0.13
VPS26A (UniProt O75436)	0.946 ± 0.045	0.861 ± 0.062	0.895 ± 0.019	0.872 ± 0.032	0.931 ± 0.046	0.829 ± 0.02
UniProt Q12872|Q12872-2	1.04 ± 0.04	1.11 ± 0.061	1.12 ± 0.043	1.17 ± 0.097	1.2 ± 0.1	1.33 ± 0.1
UniProt P20073|P20073-2	0.966 ± 0.053	0.996 ± 0.093	0.989 ± 0.069	0.998 ± 0.086	1.04 ± 0.052	0.995 ± 0.096
